Results on 72 molecules are retold here after PubChem BioAssay.

Structures are written as SMILES. Unmarked numbers belong to inactive results. Active and inactive are the calls of the source. Unless noted, no stated cut-off is given here; in the data, active means inhibition above about 36%; inactive means the rest.

For assay [1], the system named is transactivating tegument protein VP16 (Human herpesvirus 1). In words: compounds suppressing VP16-driven luciferase signal – cell-based, luminescence, single concentration, counter-screen for SRC2 inhibitor project (AID 652007). Particulars: cell-based VP16 transactivation luciferase reporter, at 8.9 µM, stronger effect = higher value. (Counterscreens check selectivity or assay interference.)

Assay [2] concerns the target Nuclear receptor coactivator 2 (Homo sapiens) (UniProt Q15596). The experiment in a line: inhibition of GAL4-SRC2 driven luciferase expression – cell-based, luminescence, HEK293, triplicate, confirmation (AID 652008;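 active means mean inhibition above 46.5%, the solvent-only control mean plus 3 SD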;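 further: 0% = DMSO-treated cells and 100% = Gossypol at 36 µM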). As to conditions: HEK293 GAL4-SRC2 luciferase reporter, at 8.9 µM, stronger effect = higher value.

Chain of Nuclear receptor coactivator 2 (Homo sapiens) (Q15596 whole entry, looked up, the tested form may be a part): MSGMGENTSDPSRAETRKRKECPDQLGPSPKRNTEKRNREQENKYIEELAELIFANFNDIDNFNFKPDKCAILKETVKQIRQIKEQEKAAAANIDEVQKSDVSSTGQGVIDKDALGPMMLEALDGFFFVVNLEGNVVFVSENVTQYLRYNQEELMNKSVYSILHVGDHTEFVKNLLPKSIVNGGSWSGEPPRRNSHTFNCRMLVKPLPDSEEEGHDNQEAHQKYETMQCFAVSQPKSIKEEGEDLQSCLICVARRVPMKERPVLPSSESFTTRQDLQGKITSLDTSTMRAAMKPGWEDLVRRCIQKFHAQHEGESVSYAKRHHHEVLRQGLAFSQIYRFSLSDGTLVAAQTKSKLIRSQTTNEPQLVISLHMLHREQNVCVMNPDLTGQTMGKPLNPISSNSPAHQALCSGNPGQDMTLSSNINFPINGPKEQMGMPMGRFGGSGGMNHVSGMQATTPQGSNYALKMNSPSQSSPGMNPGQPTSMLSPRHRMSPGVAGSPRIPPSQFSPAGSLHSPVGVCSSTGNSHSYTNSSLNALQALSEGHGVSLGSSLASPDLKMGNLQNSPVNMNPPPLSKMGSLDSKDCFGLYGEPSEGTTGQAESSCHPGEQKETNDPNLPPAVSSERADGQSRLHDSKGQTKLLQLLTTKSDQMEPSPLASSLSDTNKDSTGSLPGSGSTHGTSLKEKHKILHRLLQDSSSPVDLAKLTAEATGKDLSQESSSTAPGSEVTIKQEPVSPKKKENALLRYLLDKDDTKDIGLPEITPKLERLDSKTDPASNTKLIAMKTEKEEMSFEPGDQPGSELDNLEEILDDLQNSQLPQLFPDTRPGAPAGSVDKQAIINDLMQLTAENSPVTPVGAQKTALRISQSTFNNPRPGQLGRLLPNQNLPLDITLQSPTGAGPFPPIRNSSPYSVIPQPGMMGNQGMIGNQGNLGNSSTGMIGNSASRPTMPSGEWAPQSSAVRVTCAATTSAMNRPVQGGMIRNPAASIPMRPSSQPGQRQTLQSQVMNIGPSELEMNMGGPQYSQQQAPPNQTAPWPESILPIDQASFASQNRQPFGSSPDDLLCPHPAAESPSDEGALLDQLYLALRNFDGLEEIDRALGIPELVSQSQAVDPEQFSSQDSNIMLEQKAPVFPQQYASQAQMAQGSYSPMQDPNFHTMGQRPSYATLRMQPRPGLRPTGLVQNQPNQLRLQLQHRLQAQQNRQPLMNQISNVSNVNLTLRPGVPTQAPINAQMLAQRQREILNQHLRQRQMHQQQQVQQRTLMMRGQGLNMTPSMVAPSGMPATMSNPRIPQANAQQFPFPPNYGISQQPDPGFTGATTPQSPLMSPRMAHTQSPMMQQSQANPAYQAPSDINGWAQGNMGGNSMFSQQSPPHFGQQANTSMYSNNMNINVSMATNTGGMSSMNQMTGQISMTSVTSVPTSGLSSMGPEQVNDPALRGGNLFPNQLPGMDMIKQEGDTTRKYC

The term inhibition denotes the relative decrease from the control value, in per cent. Turning to `CCOc1ccc(-c2cc(CCCC(=O)Nc3cc(OC)ccc3OC)no2)cc1`, the inhibition was 47.9% (active) in assay [1] and 79.5% (active) in assay [2].
In the same order, the values of `O=C(COC(=O)c1cccc(F)c1)Nc1cccc(S(=O)(=O)N2CCCCC2)c1` are 1.01% and 2.48%.
As for `COc1ccc(OC)c(NC(=O)COC(=O)CCCN=C2NS(=O)(=O)c3ccccc32)c1`, the inhibition in assay [1] was -0.67%; in assay [2], -10.3%.
With `COc1ccc(-c2nc(-c3ccccc3)no2)c(OC)c1`, the inhibition in assay [1] was 3.43%; in assay [2] it was 53.8% (active).
Take `CC(C)C(=O)Nc1ccc(C(=O)NCc2cccnc2)cc1`: the values for the inhibition in assay [1] and in assay [2] were -2.6% and 33.3%, respectively.
Regarding `COc1ccc(OC)c(C2C(C#N)=C(N)Oc3c2c(C)nn3-c2cccc(Cl)c2)c1` (centres undefined), the inhibition in assay [1] was 3%; in assay [2], 4.46%.
For the molecule `CCN1CCN(C(c2ccc(C(F)(F)F)cc2)c2ccc3cccnc3c2O)CC1` (centres undefined), the inhibition in assay [1] is -15.7%; in assay [2], 13.2%.
Turning to `Nc1ccc(C(=O)N2CCN(S(=O)(=O)c3ccc4c(c3)OCCO4)CC2)cc1[N+](=O)[O-]`, the inhibition was 2.71% in assay [1] and 40.5% in assay [2].
On to `Cc1ccc(NS(=O)(=O)c2cccc(C(=O)NCCCN3CCCC3=O)c2)cc1`, for which the inhibition is -1.94% in assay [1] and 0.08% in assay [2].
Turning to `O=C(c1ccc(NS(=O)(=O)c2cccc(F)c2)cc1)N1CCCCC1`, the inhibition was -7.22% in assay [1] and -9% in assay [2].
In the case of `COc1cc(C(O)c2nc(-c3ccncc3)cs2)ccc1F` (centres undefined), the inhibition in assay [1] was 4.64%; in assay [2], 20.8%.
Turning to `CN(/C(=N\S(=O)(=O)c1ccccc1)c1ccccc1)c1ccc(O)cc1`, the inhibition in assay [1] was -3.87%; in assay [2] it was -40.4%.
Consider `O=C(COC(=O)CCCOc1ccc(Cl)cc1Cl)NCc1ccccc1`, for which the inhibition in assay [1] was 0.2%; in assay [2] it was 15.4%.
Consider `CCOc1ccc(C(=O)CCC(=O)Nc2cccc(S(=O)(=O)N3CCCCC3)c2)cc1`, for which the values for the inhibition in assay [1] and in assay [2] were 4.55% and 44.2%, respectively.
In the same order, the values of `COc1ccc(C(=O)O/N=C(\N)c2ccccn2)cc1` are -70.2% and 30%.
In the same order, the values of `CN1CCN(c2nc3ccccc3nc2C(C#N)S(=O)(=O)c2ccccc2)CC1` (centres undefined) are 10.5% and 20.1%.
In the same order, the values of `CCOC(=O)C1=C[C@@H](c2ccccc2)N(S(=O)(=O)c2ccc(C)cc2)[C@H]1c1ccc(F)cc1` are -7.61% and -5.87%.
With `CC(c1ccccc1)N1CCN(C(=O)CCl)CC1` (centres undefined), the inhibition in assay [1] was 17.4%; in assay [2] it was 43.9%.
`CCc1cc2c(Sc3nc4ccccc4s3)ncnc2s1`: the inhibition is 36.6% (active) in assay [1] and 42.6% in assay [2].
For `COc1cc(OC)cc(-c2cc3nc(C)c(CCC(=O)NCc4ccccc4)c(C)n3n2)c1`, the inhibition in assay [1] was 66.8% (active); in assay [2], 72.1% (active).
For `CCN(CC)S(=O)(=O)c1ccc(NC2c3ccccc3C(=O)N2Cc2ccco2)cc1` (centres undefined), in that order: -12.8% and -30.1%.
Take `Cc1ccc(C2CC(c3cccs3)=NN2C(=O)CCl)cc1` (centres undefined): the inhibition in assay [1] is 6.45%; in assay [2] it was 38.9%.
As to `CCN(CC(=O)Nc1cc(Cl)ccc1C)C(=O)C1CCN(c2ncnc3sc(C)c(C)c23)CC1`, the inhibition was 8.26% in assay [1] and 20.7% in assay [2].
For the molecule `CCn1c(C2CCN(S(=O)(=O)c3ccc(OC)cc3)CC2)n[nH]c1=S`, the inhibition in assay [1] was -1.12%; in assay [2], -16.9%.
In the case of `Nc1ccc(-c2cc3ccccc3c(=O)o2)cc1`, the inhibition in assay [1] is -7.3%; in assay [2], 79.1% (active).
In the case of `O=C(NC(=O)c1ccccc1)Nc1ccccn1`, the inhibition in assay [1] was 4.41%; in assay [2], 54.8% (active).
In the same order, the values of `C[C@@H]1CCN(C2CC2)S(=O)(=O)c2ccc(N3CCC[C@H]3C)cc2O1` are -8.49% and -6.67%.
Consider `Cc1ccc(C(=O)Nc2nc3ccccc3[nH]2)cc1`, for which the inhibition in assay [1] is -3.8%; in assay [2] it was 49.1% (active).
As to `COc1cc(OC)nc(Nc2nc(C(N)Cc3ccc(F)cc3)cs2)n1` (centres undefined), the inhibition in assay [1] is -4.22%; in assay [2], -0.34%.
`CCOC(=O)Cn1c(=O)c2c(nc(N3CCCCC3)n2Cc2ccccc2)n(C)c1=O`: the inhibition in assay [1] is -5.76%; in assay [2], 4.93%.
With `COc1cc(C#Cc2c(-c3cncn3C)n(C)c3ccc(-c4ccc(OC)nc4)cc23)cc(OC)c1`, the figures for the inhibition in assay [1] and in assay [2] were -13.2% and -23.7%, respectively.
Turning to `Cc1[nH]nc(-c2cccnc2)c1N=NN(C)C`, the inhibition was 10.9% in assay [1] and 41.1% in assay [2].
As for `COc1ccc(C(NC(=O)C2CCN(CCCOc3ccccc3)CC2)c2cccs2)cc1` (centres undefined), the inhibition is -8.07% in assay [1] and 3.49% in assay [2].
Regarding `CN(C)S(=O)(=O)c1cccc(NC(=O)CSc2ncnc3ccccc23)c1`, the inhibition in assay [1] is 7.54%; in assay [2], 29.7%.
Regarding `Cc1nn(-c2ccccc2)c(N2CCCC2)c1/C=N/NC(=O)c1cccc(S(=O)(=O)Nc2ccc(Cl)cc2)c1`, the inhibition in assay [1] is -8.85%; in assay [2], -16.7%.
As to `COc1ccc([C@H]2CC(=O)C=C(c3ccc(Oc4ccccc4)cc3)C2)cc1OC`, the inhibition in assay [1] is 10.7%; in assay [2], 15.4%.
Regarding `COc1ccccc1C(C)NC(=O)C1CCN(S(=O)(=O)c2cccs2)CC1` (centres undefined), the inhibition in assay [1] was -3.74%; in assay [2] it was 6.18%.
As for `NC1=NC(=O)/C(=C\c2cccnc2)S1`, the inhibition in assay [1] was -14.6%; in assay [2] it was 35.6%.
Turning to `Cc1ccc(N(C)C(=O)c2cc(S(=O)(=O)N3CCCCC3)c[nH]2)cc1`, the inhibition in assay [1] was 1.11%; in assay [2], 15.4%.
For `Cc1ccc(NC(=O)C2CCN(S(=O)(=O)c3ccc(N4CCCC4=O)cc3)CC2)cc1Cl`, the inhibition in assay [1] was 31%; in assay [2], 46.4%.
In the same order, the values of `O=C(CCCN1C(=O)/C(=C/c2cccc(Br)c2)SC1=S)NCCCN1CCOCC1` are 32.1% and 10.6%.
In the same order, the values of `Cc1cccnc1CN1CCN(C(=O)c2cc(COc3ccc4ncccc4c3)on2)CC1` are 8.23% and 15.3%.
Consider `CCN(CC)c1nc(C=Cc2ccc(N(C)C)cc2)c2nccnc2n1`, for which the inhibition is 17.1% in assay [1] and 21.8% in assay [2].
As to `CCOc1cccc(NC(=O)C2CC(=O)N(c3ccc(F)cc3)C2)c1` (centres undefined), the inhibition was 6.75% in assay [1] and -14.1% in assay [2].
Turning to `Cc1ccc2nc(-c3cc(N)cc(N)c3)oc2c1`, the inhibition was -8.66% in assay [1] and 38.3% in assay [2].
For `Cc1ccc(Cn2ccc(=O)c(OCc3c(Cl)cccc3Cl)c2C)cc1`, in that order: 11.9% and 13.3%.
Regarding `C[C@H]1CCC[C@@H](O)CC(=O)c2c(O)cc(O)cc2CC(=O)O1`, the inhibition in assay [1] is 24%; in assay [2], 32.3%.
In the same order, the values of `Cc1ccc2c(c1)sc(=NC(=O)c1cccs1)n2C` are -58.3% and -3.83%.
Consider `CC(C)(C)c1ccc(Oc2ccc(NC(=O)c3ccco3)cn2)cc1`, for which the inhibition was 30.6% in assay [1] and 42.2% in assay [2].
Take `CN1/C(=C\C=C2/SC(=S)NC2=O)C(C)(C)c2ccccc21`: the inhibition in assay [1] is 8.01%; in assay [2], 15.6%.
In the case of `COc1cc(/C=C/C(=O)c2ccc3c(c2)OCCO3)cc(OC)c1OC`, the inhibition in assay [1] is 5.55%; in assay [2], 29.2%.
`C=C1C(=O)[C@]23C[C@H]1CC[C@H]2[C@]1(C)CCC[C@@](C)(C(=O)OC)[C@H]1C[C@@H]3O`: the inhibition is 77.6% (active) in assay [1] and 90.4% (active) in assay [2].
Turning to `O=C(NC12CC3CC(CC(C3)C1)C2)C1CC(=O)N(c2ccccc2)C1` (centres undefined), the inhibition in assay [1] is 9.52%; in assay [2], -0.38%.
Consider `COc1ccc(-n2c(-c3ccccc3)c[n+]3c2CCC3)cc1`, for which the results for the inhibition in assay [1] and in assay [2] were 6.63% and 36%, respectively.
For `CCc1ccc(/C=C2\SC(=S)N(CCC(=O)NC3=NCCS3)C2=O)cc1`, in that order: -67.3% and 75% (active).
Regarding `CCCSc1nnc(Sc2nnnn2-c2ccccc2)s1`, the results for the inhibition in assay [1] and in assay [2] were 7.33% and 16.8%, respectively.
With `Cn1cc(CN2CCN(CCO)CC2)c(-c2ccc(Oc3ccccc3)cc2)n1`, the inhibition in assay [1] is -9.32%; in assay [2], 7.36%.
Consider `COc1ccc2c(c1)CCCN2C(=O)C1CCCN(S(=O)(=O)c2ccc(C(C)(C)C)cc2)C1` (centres undefined), for which the values for the inhibition in assay [1] and in assay [2] were -3.95% and 15.7%, respectively.
Turning to `O=C1NC(c2ccccc2)Cc2ccncc21` (centres undefined), the inhibition was -6.21% in assay [1] and -28.4% in assay [2].
In the case of `O=C(O)Cc1nn(Cc2ccc(Cl)cc2)c(=O)c2ccccc12`, the inhibition is -13.4% in assay [1] and -30.9% in assay [2].
In the case of `Cc1ccc(C)c(N2CCN(C(=O)c3ccc4c(c3)c(C)c(C)n4C)CC2)c1`, the inhibition in assay [1] was -28.6%; in assay [2] it was 3.19%.
On to `CC(C)C[C@H]1CN(CCCC[C@H]2CNC(=O)C(=O)N2CCc2ccccc2)C(=O)C(=O)N1CCC1CCCCC1`, for which the inhibition in assay [1] was 10.7%; in assay [2], -17.3%.
Turning to `CC(=O)N1/C(=C/c2ccc(N(C)C)cc2)C(=O)c2ccccc21`, the inhibition is 13.3% in assay [1] and 72.6% (active) in assay [2].
Consider `COc1ccc(/C=C2\SC(=S)N(CCCC(=O)N3CCN(C)CC3)C2=O)cc1`, for which the inhibition was -11.9% in assay [1] and 2.68% in assay [2].
For `CC(C)c1ccc(/C=C2\CC/C(=C\C=N\N(C)C)C2=O)cc1`, the figures for the inhibition in assay [1] and in assay [2] were -56.7% and -2.89%, respectively.
`CC1(C)CC(=O)C/C(=N/Nc2nc3ccccc3s2)C1`: the inhibition was -61.5% in assay [1] and -13.5% in assay [2].
Consider `CC(C)=CCc1c(O)ccc2c1OC(c1ccc(O)c(O)c1)CC2=O` (centres undefined), for which the values for the inhibition in assay [1] and in assay [2] were 10.7% and 56.9% (active), respectively.
In the same order, the values of `COc1ccccc1/C=C/C(=O)c1cc(Br)ccc1OC(=O)c1ccco1` are -1.7% and -2.06%.
As to `Cc1ccc(C(=O)O/N=C(\N)c2ccccn2)cc1`, the inhibition was -66.4% in assay [1] and -57% in assay [2].
Consider `COc1cc2ncnc(NCc3ccc4c(c3)OCO4)c2cc1OC`, for which the inhibition in assay [1] is 7.59%; in assay [2] it was -5.74%.
`CCc1ccc(-c2nc(CS(=O)CC(=O)NCc3ccccc3)c(C)o2)cc1` (centres undefined): the inhibition in assay [1] is -8.7%; in assay [2], 51.9% (active).
For `COc1ccc(CNC(=O)COC(=O)CCCOc2ccc(Cl)cc2Cl)cc1`, the inhibition in assay [1] was 13%; in assay [2], 15.7%.
